High-throughput results (PubChem)
Hits are enriched below; roughly 1.4% of the tested compounds scored in any of these assays.
SARS 3CLpro inh: SARS-CoV 3CLpro protease inhibitors, primary screen, biochemical, quenched FRET; inhibition, % at 6 µM; Replicase polyprotein 1ab (Severe acute respiratory syndrome coronavirus), P0C6X7; recombinant SARS-CoV 3CLpro, quenched FRET peptide cleavage; 290,000 compounds, 0.14% hits; in the data active = inhibition above about 12%
PrPC TRFRET: inhibitors of human cell surface prion protein PrPC, primary screen, cell-based, TR-FRET. TR-FRET read-out. 370,000 compounds, 0.43% hits. AID 720596, 2013. Major prion protein (Homo sapiens), P04156. inhibition, % at 13.8 µM; in the data active = inhibition above about 24%
BJeLR lethal: MLPCN primary cell-based screen for lethality selective to Ras in HRASV12 cells | BJeLR (HRASV12) viability, CellTiter-Glo ATP luminescence, 48 h | inhibition, % (test concentration not listed) | 300,000 compounds, 0.17% hits; in the data active = inhibition above about 50%
Sa RN4220 lethal: growth inhibition of S. aureus RN4220, primary screen, OD600; 330,000 compounds, 0.33% hits; inhibition, % (no concentration beside the values); AID 1259311, 2017; 16 h; in the data active = inhibition above about 85%
DUSP3 inh: VHR1 phosphatase inhibitors, primary screen, biochemical, absorbance, uHTS. recombinant VHR phosphatase, pNPP absorbance. inhibition, % at 13.3 µM. AID 1654, 2009. 290,000 compounds, 0.52% hits. Dual specificity protein phosphatase 3 (Homo sapiens), P51452; in the data active = inhibition above about 50%
Sa ugtP lethal: growth inhibition of ugtP-null S. aureus, primary screen, RN4220 ugtP deletion, OD600 | 16 h | growth inhibition, % (no concentration beside the values) | 330,000 compounds, 0.54% hits | AID 1259309, 2017; in the data active = growth inhibition above about 68%
PrPC TRFRET cf: confirmation of inhibitors of cell surface human prion protein, confirmation, cell-based, TR-FRET; cell surface PrPC level; inhibition, % at 13.8 µM; shares compounds with PrPC TRFRET; 1,500 compounds, 65% hits; in the data active = inhibition above about 25%
LD9 tox: cytotoxicity in LD9 cells, cytotoxicity control for cell surface PrPc inhibitor project, cell-based, luminescence, high throughput; shares compounds with PrPC TRFRET; luminescence viability; inhibition, % at 13.8 µM; 1,500 compounds, 29% hits; in the data active = inhibition above about 9.5%
A number is an active result; . = inactive; / = no result given.

SMILES	SARS 3CLpro inh	PrPC TRFRET	BJeLR lethal	Sa RN4220 lethal	DUSP3 inh	Sa ugtP lethal	PrPC TRFRET cf	LD9 tox
CC1CCOC(=O)C=CC=CC(=O)OC2CC3OC4C5OC5(C)C(O)CC4(COC(=O)C1O)C2(C)C31CO1 (centres undefined)	/	83.8	/	/	/	/	100.7	45.8
COC(=O)C1=C(c2ccccc2OCc2ccccc2)CC2CCC1N2C(=O)NCc1ccc(Br)cc1 (centres undefined)	/	/	/	.	/	.	/	/
NC(=O)c1cccc(-c2cc(Nc3ccc(OC(F)(F)F)cc3)ncn2)c1	/	51	.	.	.	.	.	.
Cc1ccc(NC(=O)c2cc([N+](=O)[O-])ccc2N2CCCC2)cc1	.	.	.	.	.	.	/	/
CC(NS(=O)(=O)OCC(Cl)(Cl)Cl)C1CC1c1ccccc1 (centres undefined)	/	/	/	.	/	.	/	/
COc1ccc(CNC(=O)CN2C(=O)C3CCCN3c3ncc(Cl)cc32)cc1 (centres undefined)	.	26.1	.	.	.	.	.	.
O=C(Nc1nc(-c2ccccn2)cs1)c1cccc(S(=O)(=O)N2CCOCC2)c1	/	25	/	/	/	/	26	11
CCOC(=O)/C(C#N)=C/Nc1cc(OC)ccc1OC	.	.	.	.	.	.	/	/
COc1ccc(SCCN2CCC(C)CCC2=O)cc1 (centres undefined)	/	/	/	.	/	.	/	/
O=C1C=CC2C3C(=O)N(c4ccccc4)C(=O)C3C1N2Cc1ccccc1 (centres undefined)	/	49	/	/	/	/	.	99
Cc1c(O)c(C)c2c(c1O)C(=O)CC(c1ccccc1)O2 (centres undefined)	/	/	/	.	/	.	/	/
O=C1C(=C(c2ccccc2)N2CCOCC2)Cc2ccccc21	/	33	/	/	/	/	.	98
CSc1ccc(CN(C)CC(=O)N(C)CC(=O)Nc2ccccc2Br)cc1	/	.	/	.	/	.	/	/
O=c1c(Br)c(Br)cnn1-c1ccccc1	.	33	/	.	.	.	80	98
O=C1N(c2ccccc2)C[C@@H]2C[C@@H](c3cc4ccccc4o3)N3CCC[C@@]123	.	40	51	.	.	.	54	25
CCc1nc2ccccc2c(C(=O)OCC(=O)Nc2cccc(S(=O)(=O)N3CCOCC3)c2)c1C	.	26	.	.	.	.	.	10
NC(=O)COC(=O)c1ccc2noc(-c3ccccc3)c2c1	.	37	.	.	.	.	30	.
C=C1CCC2C(OC(=O)[C@]2(O)CO)C2C(=C)C(O)CC12 (some centres undefined)	/	/	/	.	/	.	/	/
COc1ccc(-c2nc3ccc(Br)cn3c2Cc2cccc(Cl)c2)cc1OC	/	27	/	/	/	/	61	.
O=C(N/N=C/c1ccc(O)cc1O)c1ccc(CN2C(=O)c3cccc4cccc2c34)cc1	.	30.7	.	/	.	/	29.1	18.7
O=C(CCl)Nc1nc(-c2ccco2)c(-c2ccco2)s1	.	44	.	.	.	.	32	.
COc1ccc2nc3cc(Cl)ccc3c(Nc3cc(CN4CCCC4)c(O)c(CN4CCCC4)c3)c2n1	.	45.1	.	.	.	.	41.7	36.8
Cc1ccccc1OCCC(=O)Nc1ccc2c(C)cc(=O)oc2c1	.	38	.	.	.	.	27	.
COc1ccc2nc3cc(Cl)ccc3c(Nc3cc(C(C)C)c(O)cc3C)c2c1	.	.	.	.	.	.	/	/
COC(=O)Nc1ccc(S(=O)(=O)N2c3ccccc3CCC2C)cc1 (centres undefined)	.	28	.	.	.	.	.	.
Nc1nnc(C=Cc2ccccc2)s1	/	/	/	.	/	.	/	/
O=S(=O)(NCC(Nc1ccc(Cl)cc1)c1ccccc1)c1ccccc1 (centres undefined)	.	.	.	.	.	.	/	/
CN(C)S(=O)(=O)NCCNC(=O)c1cc(OCC(F)(F)F)ccc1OCC(F)(F)F	.	.	.	.	.	.	/	/
